The list is not random: actives were taken first. Their share in the collection is about 5.3%.
TDP1 inh: blocks human tyrosyl-DNA phosphodiesterase 1 | AID 485290 | recombinant TDP1, AlphaScreen DNA substrate cleavage | Potency, µM (highest dose often 130 µM), for the others: top-dose activity change, negative = inhibition, most hits filed as inhibitors | 350,000 tested, 0.28% active | Q9NUW8; further: potency means the concentration at half of the fitted maximal effect; on the % scale 0 is the no-effect control and ±100 the full control effect; nearly all actives have a fitted effect of over 40% in size
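Signal: AlphaScreen proximity between streptavidin donor and anti-FITC acceptor beads on intact substrate. Reaction: Tdp1 1 nM, substrate 15 nM final, 5 min RT after 15 min compound preincubation.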
Six1-Eya2 inh: Six1/Eya2 interaction inhibition; Q15475+O00167; AlphaScreen GST-Six1/His-Eya2 binding, biochemical; hits give low values; activity change, % (test concentration not listed); 360,000 tested, 0.56% active; in the data active means activity change below about -65%; inconclusive means mostly about -30% to -63%; further: on the % scale 0 is the no-effect control and ±100 the full control effect
Target sequence (O00167 whole entry, looked up): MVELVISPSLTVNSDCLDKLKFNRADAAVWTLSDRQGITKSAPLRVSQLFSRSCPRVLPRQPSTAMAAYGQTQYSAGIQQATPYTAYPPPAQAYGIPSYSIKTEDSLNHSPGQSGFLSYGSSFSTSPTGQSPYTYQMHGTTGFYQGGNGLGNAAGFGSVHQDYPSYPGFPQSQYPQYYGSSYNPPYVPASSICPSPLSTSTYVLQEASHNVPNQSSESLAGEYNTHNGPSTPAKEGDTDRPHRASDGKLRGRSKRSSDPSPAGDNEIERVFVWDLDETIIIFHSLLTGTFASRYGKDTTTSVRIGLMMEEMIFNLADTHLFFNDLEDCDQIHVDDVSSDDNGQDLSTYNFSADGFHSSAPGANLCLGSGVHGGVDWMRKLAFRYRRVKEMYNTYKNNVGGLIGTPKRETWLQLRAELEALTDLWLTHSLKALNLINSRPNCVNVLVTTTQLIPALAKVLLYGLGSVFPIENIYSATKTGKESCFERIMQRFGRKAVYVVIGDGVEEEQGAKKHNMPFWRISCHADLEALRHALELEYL
Target sequence (Q15475 whole entry, looked up): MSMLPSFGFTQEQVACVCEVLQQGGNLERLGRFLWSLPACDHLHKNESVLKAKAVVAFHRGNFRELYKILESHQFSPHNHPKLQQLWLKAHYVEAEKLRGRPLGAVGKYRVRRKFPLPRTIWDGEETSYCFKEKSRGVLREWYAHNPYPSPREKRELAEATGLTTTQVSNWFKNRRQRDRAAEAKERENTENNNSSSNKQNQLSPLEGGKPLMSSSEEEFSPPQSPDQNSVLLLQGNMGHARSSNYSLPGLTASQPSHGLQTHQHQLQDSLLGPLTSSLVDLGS
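AlphaScreen luminescence read after one hour at 37 °C in darkness. Pin-transferred compounds met GST-Six1 and His-Eya2 protein (5X stock 250 nM/500 nM) plus glutathione donor and Ni-chelate acceptor beads (5X, 50 ug/mL).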
HP1b chromo inh: HP1-beta chromodomain-methylated histone interaction inhibition; P83916; AlphaScreen HP1-beta / biotin-H3K9me3 peptide binding; Potency, µM (highest dose often 114 µM), for inactives: top-dose activity change, negative = inhibition, most hits filed as inhibitors; 390,000 tested, 0.56% active; AID 540317; further: potency means the concentration at half of the fitted maximal effect; nearly all actives have a fitted effect of over 70% in size
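Compound inhibition of the preformed complex between 50 nM HP1-beta and 50 nM biotinylated H3K9me3 peptide was read by AlphaScreen. Buffer was PBS pH 7.4 with 0.01% Tween-20. Incubations ran 30 min at room temperature, with 10 ug/mL donor/acceptor beads.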
CtBP-E1A inh: blocks the CtBP interaction with E1A. 340,000 tested, 0.49% active. AlphaScreen GST-E1A/His-CtBP binding, 1536-well; hits give low values. AID 651724. activity change, % (concentration not given with the values); in the data active means activity change below about -65%; inconclusive means mostly about -30% to -63%; further: on the % scale 0 is the no-effect control and ±100 the full control effect
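Homogeneous bead-based format: GST-tagged E1A captured on glutathione donor beads, His-tagged CtBP on nickel acceptor beads; compounds precede bead addition by 2 h at 37 °C.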
BAZ2B inh: inhibitors of human BAZ2B bromodomain; AlphaScreen BAZ2B-H3K14Ac peptide displacement; Potency, µM (series often up to 114 µM), for inactives: at the top dose activity change, negative = inhibition, actives largely listed as inhibitors; 360,000 tested, 4.4% active; AID 504333; further: potency means the concentration at half of the fitted maximal effect; on the % scale 0 is the no-effect control and ±100 the full control effect; nearly all actives have a fitted effect of over 60% in size
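Inhibition is scored as reduced AlphaScreen emission. The BAZ2B/b-H3(5-23)K14Ac complex (50 nM each) in PBS pH 7.4, 0.01% Tween-20 meets compound (up to 110 uM) for 30 min at RT before bead addition.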
JMJD2A Tudor inh: inhibitors of human JMJD2A Tudor domain | AID 504339 | Potency, µM (titrated, usually from 114 µM), for inactives: at the top dose activity change, negative = inhibition, hits mostly inhibitors | O75164 | AlphaScreen JMJD2A-Tudor / H3K4me3 peptide binding | 390,000 tested, 4.4% active; further: potency means the concentration at half of the fitted maximal effect; on the % scale 0 is the no-effect control and ±100 the full control effect; nearly all actives have a fitted effect of over 50% in size
* hit, by the source's call; ? = inconclusive; . = no result shown; ! = a repeat was not active; [ ] = another dose, or the depositor's remark. Unless noted, the call rests on the fitted dose curve; in most records, active means well fitted inhibition curve with a large enough effect; inconclusive means small, poorly fitted or top-dose-only effect; inactive means no such curve, though single readings can be large or run the other way.

SMILES | TDP1 inh | Six1-Eya2 inh | HP1b chromo inh | CtBP-E1A inh | BAZ2B inh | JMJD2A Tudor inh
O=C(O)c1cccc(NC(=S)NC(=O)c2ccc(-c3ccc(Cl)cc3)o2)c1 | . | -17 | -25% | -7 | ? | ?
S=c1[nH]nc(-c2ccc3ccccc3n2)n1Cc1ccccc1 | 6% | 2 | 29% | 1 | 5% | -17%
CC(C)(CN1CCCC1)NS(=O)(=O)c1ccc(Cl)cc1 | . | -5 | 0% | -4 | 6% | 0%
O=C(OC(C(=O)NC1CCCCC1)c1ccccn1)c1cccs1 (stereo not drawn) | 2% | -2 | 64% | -1 | -20% | -2%[57.1 µM]
Cc1ccc(-c2csc(N3CCN(c4ccc5nc(-c6ccncc6)n(CCN6CCCCC6)c5c4)CC3)n2)cc1 | . | -13 | ? | -25 | ? | 45µM*
COC(=O)C1=C(O)/C(=C\c2cc(C)n(-c3ccc(F)cc3)c2C)N=C1C | 5% | 0 | -2% | 2 | . | 40µM*
CSc1ccc(-c2nnc(NC(=O)c3ccc4c(c3)OCCO4)o2)cc1 | 11% | . | 14%[57 µM] | . | -7% | -19%
CC(C)C(=O)Nc1ccc(-c2nc3ccccc3c(=O)o2)cc1 | 2% | -76* | 26% | ? | -4% | -18%
Cc1cc2c(s1)c1cnn(Cc3cccc(C)c3F)c(=O)c1n2C | . | . | . | . | . | -23%
CCOc1cccc2sc(N3CCN(C(=O)C(C)(C)C)CC3)nc12 | -3% | . | 35% | . | -1% | -14%
COc1ccccc1CNC(=O)C1CCN(S(=O)(=O)c2c(C)noc2/C=C/c2cccs2)CC1 | 0% | . | 6% | . | . | -22%
N=C1/C(=C\c2coc3ccccc3c2=O)C(=O)N=C2SC(c3ccncc3)=NN12 | . | ? | ? | -26 | ? | 56µM*
COc1ccccc1/C=N/Nc1nc(C)cc(=O)[nH]1 | . | 12 | . | -18 | . | .
CC1C(=O)OC2C1CCC1(C)CCC(=O)C(C)C21 (stereo not drawn) | . | -3 | 51% | 2 | 13% | 50µM*
CCCS(=O)(=O)N1CCN(Cc2ccc(OCc3ccccc3)c(OC)c2)CC1 | . | 4 | ? | 3 | . | 28µM*
Cc1ccc(N=Nc2ccc3ccccc3c2O)cc1 | . | -88* | ? | -1 | 1.1µM* | 3.2µM*
Cc1cc(/C=N/N2CCN(C)CC2)c(C)n1-c1ccc(Cl)cc1 | 8% | -7 | ? | -13 | ? | 50µM*
CCC(=O)Nc1nnc(S(=O)(=O)N2CCCCCC2)s1 | 10% | 9 | ? | -24 | 7.1µM*! | 11µM*!
C=CCOc1ccc(CNc2ccc(NC(=O)CC(C)C)cc2)cc1OC | 6% | -14 | -1% | 5 | 50µM* | ?
CC(C)c1cccc(-c2ccc3c(c2)S(=O)(=O)c2cccc(C(=O)NCc4ccco4)c2C3=O)c1 | 45µM* | -2 | 28% | -7 | . | ?
CC1CN(c2nc(N(C)c3ccccc3)nc(N)c2[N+](=O)[O-])CC(C)O1 (stereo not drawn) | . | -8 | ? | -8 | -30% | ?
CC1(C)CC(N2CCN(Cc3ccccc3)CC2)=CC(=[N+]2CCCCC2)C1 | 5% | 13 | 71µM* | 0 | -20% | 18µM*
COc1ccc(C(=O)/C=C/c2ccc(N(C)C)cc2)c(OC)c1 | 1% | 21 | 43% | -2 | -10% | -5%
COc1ccc(-n2cccc2/C=C2/NC(=O)N(c3cccc(Cl)c3)C2=O)cc1 | 5% | 11 | 21% | 2 | -38% | -8%
Cc1nn(C)c(C(=O)Sc2ccccc2)c1[N+](=O)[O-] | . | 3 | 44% | 0 | -13% | -14%
SMILES | TDP1 inh | Six1-Eya2 inh | HP1b chromo inh | CtBP-E1A inh | BAZ2B inh | JMJD2A Tudor inh
COc1ccc(OC)c(C(=O)NC(CC(N)=O)c2ccc(NCc3ccc(F)c(F)c3)c([N+](=O)[O-])c2)c1 (stereo not drawn) | . | -8 | -11% | . | 45µM* | ?
COCCNC(=O)CSc1nc2nn(-c3ccccc3)c(=O)c-2c2n1CCCCC2 | 5% | 3 | -12% | 3 | -3% | 56µM*
O=C(NCC(c1cccnc1)N1CCN(Cc2ccccc2)CC1)C(=O)Nc1cccc(Cl)c1 (stereo not drawn) | 1% | . | 29% | . | 0% | -19%
O=C(NCc1cccnc1)c1ccc(-c2ccccc2[N+](=O)[O-])o1 | 0% | 20 | 20% | 16 | -2% | -1%
O=C(OCc1ccccc1)c1ccc(NCc2cc(O)ccc2O)cc1 | . | -19 | ? | -6 | . | 25µM*
Cc1ccc(-n2ncc(C(=O)NCc3ccccn3)c2C2CCN(C(=O)OC(C)(C)C)CC2)cc1C | 3% | . | 46% | . | 7%[57.1 µM] | -19%
CC1(OC(=O)C2CCCC2)C(=O)C=C2C=C3CCCN3C=C2C1=O (stereo not drawn) | -9%[12.3 µM] | . | . | . | . | .
Cc1[nH]c2ccccc2c1C(=O)CSc1nccc(=O)[nH]1 | 1% | -2 | 14% | -10 | -7% | -16%
Cc1cc(OCCn2cnc3ccccc3c2=O)cc(C(C)C)c1 | -1% | 22 | 14% | -3 | -6% | 79µM*
CCCCNC(=S)N/N=C/c1ccc(C#N)cc1 | 1% | 19 | ? | -8 | -21% | 89µM*
O=C(CSc1nc2cc(S(=O)(=O)N3CCOCC3)ccc2o1)NC1CCCc2ccccc21 (stereo not drawn) | 9% | -1 | -36% | 2 | -5% | 50µM*
c1ccc(CCSc2nccn2-c2ccccc2)cc1 | 8% | -24 | ? | -16 | 40µM* | ?
COc1ccc(S(=O)(=O)Nc2cccc(-c3ccc(N4CCC(C)CC4)nn3)c2)c(OC)c1 | -1% | . | 4%[57 µM] | . | -14% | -18%
CCc1cccc(NC(=O)CCS(=O)(=O)c2ccc(Br)cc2)c1 | . | -24 | 8.9µM* | . | 32µM* | 11µM*
CN(CCO)c1ccc(C(C(=O)c2ccccc2)c2ccc(N(C)CCO)cc2)cc1 | 12% | ? | ? | -26 | 45µM* | 45µM*
O=C(C1CCCN(Cc2ccccc2C(F)(F)F)C1)N1CCCCC1 (stereo not drawn) | -2% | 8 | ? | 3 | 50µM* | 3.5µM*
Cc1ccccc1NC(=O)CSc1nnc(COc2ccc(Cl)cc2)o1 | 11% | . | 8% | . | -2% | -27%
C#CCOCCOCCOCCNc1nc(N2CCN(C(=O)CCCCCCCCCCNC(=O)Cn3cc(C[C@@H](C)O)nn3)CC2)nc(N2CCN(C(=O)CCCCCCCCCCNC(=O)Cn3cc(C[C@@H](C)O)nn3)CC2)n1 | 0% | -5 | 36% | 8 | -20% | -14%
Oc1ccc(N=Cc2ccc(-c3cccs3)s2)cc1 | 2% | -19 | ? | ? | ? | 35µM*
COc1ccc(C2C(C#N)=C(N)Oc3c2c(-c2ccccc2)nn3-c2ccccc2)c(OC)c1OC (stereo not drawn) | 4% | 2 | ? | 22 | 25µM* | ?
Cc1ccc(NC(=O)CSc2nnc(C)c(=O)n2N)c(C)c1 | 5% | 5 | 15% | -13 | 50µM* | -7%
Cc1cccc(S(=O)(=O)N2CCN(S(=O)(=O)c3ccc4c(c3)OCCO4)CC2)c1 | . | . | . | . | . | -14%
COc1cccc(N2CC(NC(=O)c3cccc(OC)c3OC)CC2=O)c1 (stereo not drawn) | -8% | . | 14% | . | 2% | -4%

From PubChem
